Screening data deposited in PubChem BioAssay by NMMLSC.
AGP1-GFP MLPCN: modulators of AGP1-GFP expression in yeast TOR pathway, primary screen, cell-based, multiplex flow cytometry, S. cerevisiae, MLPCN library; 3 h; GFP as percent of DMSO wells; GFP response vs DMSO, % at 10 µM; hit rate 0.02% among 320,000; AID 2066, 2009;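 active means GFP response relative to DMSO above a set limit, near screen average plus 3 SD, cut at about 150% in these data; inconclusive means fewer than 70 cells counted for the yeast strain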;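 further: median GFP channel fluorescence of the gated AGP1 strain per well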
LAP4 TOR yeast: modulators of LAP4-GFP expression in yeast, primary screen, S. cerevisiae, multiplex flow cytometry, MLPCN library. 3 h; median GFP as percent of DMSO wells. GFP response vs DMSO, % at 10 µM. hit rate 0.34% among 320,000. AID 2023, 2009;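 active means GFP response vs DMSO above a set limit, about the screen mean plus 3 SD, cut at about 150% in these data; inconclusive means under 70 cell events counted for the yeast strain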
MEP2-GFP yeast: modulators of MEP2-GFP levels in yeast, primary screen, S. cerevisiae, multiplex flow cytometry, MLPCN library | S. cerevisiae MEP2-GFP strain, 3 h; 100% = DMSO control level | GFP response vs DMSO, % at 10 µM | hit rate 0.51% among 330,000 | AID 2016, 2009;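 active means GFP response versus DMSO above a set limit, roughly screen mean plus 3 SD, cut at about 180% in these data; inconclusive means fewer than 70 cells counted for a yeast strain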;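 further: median GFP fluorescence of the barcode-gated MEP2-GFP cells per well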
RPL19A-GFP yeast: RPL19A-GFP expression modulators in yeast, primary screen, cell-based, S. cerevisiae, multiplex flow cytometry, MLPCN; S. cerevisiae RPL19A-GFP strain, 3 h; stronger effect = lower value; percent response vs DMSO, % at 10 µM; hit rate 0.3% among 330,000;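 active means percent response vs DMSO below 50%; inconclusive means fewer than 70 events counted for the yeast strain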;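 further: median channel GFP fluorescence of the barcoded RPL19A-GFP strain; ratio of sample median GFP to plate DMSO average so 100% = DMSO; lower means less RPL19A-GFP as with rapamycin TOR inhibition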
CIT2 TOR yeast: modulators of CIT2-GFP expression in yeast, primary screen, S. cerevisiae, GFP fusion, multiplex flow cytometry, MLPCN library; S. cerevisiae CIT2-GFP strain, 3 h; 100 means same as DMSO wells; GFP response vs DMSO, % at 10 µM; hit rate 0.065% among 320,000;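 active means GFP response relative to DMSO above a set limit, near the screen mean plus 3 SD, cut at about 150% in these data; inconclusive means Fewer than 70 cells measured for a yeast strain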;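 further: ratio of well median GFP fluorescence to mean of DMSO wells on the plate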
VLA-4 inh: inhibition in human VLA-4 binding assay, primary screen, VLA-4 allosteric modulator project, MLPCN library, flow cytometry, VLA-4 expressing cells; Integrin alpha-4 (Homo sapiens), P13612; ligand binding flow cytometry; inhibition, % (about 7 µM as worked out from the volumes in the protocol); hit rate 0.2% among 330,000; AID 2557, 2010; in the data active means inhibition above about 50%
Target sequence (P13612 whole entry, looked up): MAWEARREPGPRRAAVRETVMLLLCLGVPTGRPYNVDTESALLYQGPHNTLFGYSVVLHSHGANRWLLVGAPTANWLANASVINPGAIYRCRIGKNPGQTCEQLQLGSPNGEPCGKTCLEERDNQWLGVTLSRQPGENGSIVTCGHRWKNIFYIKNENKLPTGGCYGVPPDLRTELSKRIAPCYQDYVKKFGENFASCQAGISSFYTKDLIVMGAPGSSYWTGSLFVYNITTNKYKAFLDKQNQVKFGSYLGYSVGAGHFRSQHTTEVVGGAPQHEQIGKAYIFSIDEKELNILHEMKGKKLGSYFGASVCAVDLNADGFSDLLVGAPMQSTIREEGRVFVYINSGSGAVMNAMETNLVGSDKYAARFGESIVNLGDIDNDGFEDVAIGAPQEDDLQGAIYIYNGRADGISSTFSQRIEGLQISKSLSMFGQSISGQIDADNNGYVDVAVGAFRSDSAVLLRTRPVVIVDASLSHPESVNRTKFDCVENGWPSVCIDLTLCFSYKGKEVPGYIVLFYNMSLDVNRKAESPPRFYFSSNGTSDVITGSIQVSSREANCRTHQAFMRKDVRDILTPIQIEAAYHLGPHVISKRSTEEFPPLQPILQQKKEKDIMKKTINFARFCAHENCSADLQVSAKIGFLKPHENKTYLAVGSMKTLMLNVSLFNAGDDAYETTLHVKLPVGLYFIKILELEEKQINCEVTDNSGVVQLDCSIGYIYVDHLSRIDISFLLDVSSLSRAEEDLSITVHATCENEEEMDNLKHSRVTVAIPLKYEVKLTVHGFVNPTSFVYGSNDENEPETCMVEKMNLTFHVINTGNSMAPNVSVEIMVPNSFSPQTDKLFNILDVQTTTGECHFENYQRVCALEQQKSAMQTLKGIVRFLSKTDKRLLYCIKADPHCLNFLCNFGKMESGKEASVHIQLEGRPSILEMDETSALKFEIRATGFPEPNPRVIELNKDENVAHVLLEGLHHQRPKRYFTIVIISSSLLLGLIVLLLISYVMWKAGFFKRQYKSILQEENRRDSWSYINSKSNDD
Numbers without * were called inactive; ? = inconclusive; / = not tested or not shown; + = active, no number; ! = a repeat was not active; [ ] = another dose, or the depositor's remark. Shown are actives, neighbours in structure and some others; about 1.1% of the full set was active somewhere.

SMILES	AGP1-GFP MLPCN	LAP4 TOR yeast	MEP2-GFP yeast	RPL19A-GFP yeast	CIT2 TOR yeast	VLA-4 inh
C=CCNC(=O)c1cc2c(=O)n3cc(C)ccc3nc2nc1NCC1CCCO1 (centres undefined)	?	57.8	179.5*[may fluoresce violet]	28.5*[may fluoresce violet]	?	17.5
Cc1ccc(S(=O)(=O)N2CCCCC2)cc1NC(=O)CNc1ccc(C(F)(F)F)cc1	101.6	102.6	99.2	97.4	96.7	7.3
Cc1ccc(C(=O)NCCc2sc(C)nc2C)cc1	?	83.5	222.2*[may fluoresce violet]	31.1*[may fluoresce violet]	?	3.4
O=C(Nc1cccc(OC(=O)c2ccc(Br)o2)c1)c1ccccc1	103.5	115.9	98.0	92.0	88.3	4.5
COCCn1c(=N)c(C(=O)NCc2ccco2)cc2c(=O)n3ccccc3nc21	66.5	106.7	573.0*	60.6	93.8	-7.2
CCc1nnc(NC(=O)CSc2nnc(C3CCCCC3)n2-c2cccc(Cl)c2)s1	198.4*	343.4*	+	48.5*	199.1*	-6.8
Cc1ccc(-c2nn3c(C)nnc3c3ccccc23)cc1S(=O)(=O)NC(C)(C)CO	109.7	99.9	106.7	97.9	109.1	-8.2
COc1ccccc1CNC(=O)C1CCN(S(=O)(=O)c2ccc3nc4c(c(C(=O)O)c3c2)CCCC4)CC1	?	49.9	257.9*[may fluoresce violet]	34.7*[may fluoresce violet]	?	22.7
O=C(/C=C/c1cccc(Cl)c1)c1ccc([N+](=O)[O-])o1	15.0	135.2	202.0*[may fluoresce violet]	58.0	?	16.2
O=C(C1=C(O)C(=O)N(CCN2CCOCC2)C1c1ccc(F)cc1)c1cc2ccccc2o1 (centres undefined)	?	69.9	158.1	16.2*[may fluoresce violet]	?	-9.1
Cc1nn(S(=O)(=O)c2ccc(C(C)C)cc2)c(C)c1S(=O)(=O)N1CCOCC1	107.3	106.2	109.1	104.0	110.7	5.4
CC1CN(C(=O)c2ccccc2NS(=O)(=O)c2ccc(Cl)cc2)CC(C)O1 (centres undefined)	119.6	140.3	121.4	106.5	109.3	-2.3
C=C(C)C1CC=C(C)/C(=N/NC(=O)CNc2ccc(OCC)cc2)C1 (centres undefined)	?	104.1	206.8*[may fluoresce violet]	59.3	?	6.2
CC1CCC(NC(=O)c2cc(C3CC3)nn2-c2ccccc2)CC1 (centres undefined)	97.2	102.3	99.8	97.4	97.1	0.0
O=C(COc1ccc(S(=O)(=O)N2CCCCC2)cc1)N1CCCC1	104.3	106.8	114.9	109.0	112.0	-22.2
CC(=O)Nc1ccc(C(=O)NNC(=O)CCc2ccccc2)cc1	24.7	111.1	249.9*[may fluoresce violet]	43.2*[may fluoresce violet]	?	1.1
C=CCOc1ccc(/C(O)=C2/C(=O)C(=O)N(CCCN3CCOCC3)C2c2ccccc2)cc1 (centres undefined)	?	88.5	315.5*[may fluoresce violet]	29.2*[may fluoresce violet]	?	0.0
COc1ccc(C2CC(c3ccccc3)=NN2S(=O)(=O)c2ccccc2)cc1 (centres undefined)	96.8	191.4*	235.1*	107.6	130.5	-440.6
O=C(Nc1ccccc1NC(=O)c1ccco1)c1ccccc1	?	75.8	495.1*[may fluoresce violet]	41.2*[may fluoresce violet]	?	6.3
O=C(COC(=O)c1nc(Cl)c(Cl)c(Cl)c1Cl)NCc1ccccc1	99.7	106.7	110.0	101.0	96.4	2.2
Nc1ccc(C(=O)O)c(O)c1	83.8	384.1*![may fluoresce red]	94.2	?	79.3	39.7
Cc1ccc(CCN2CC(C(=O)NCCCN3CCCCCC3)CC2=O)cc1 (centres undefined)	/	103.3	184.4*[may fluoresce violet]	60.5	?	1.0
CCOP(=O)(c1ccc(N(C)C)cc1)C(O)c1ccc(OC)cc1 (centres undefined)	103.4	99.9	104.8	98.8	100.3	-3.8
COc1ccc(NS(=O)(=O)c2cccc3ccccc23)cc1	95.7	183.5*	93.5	70.7	87.1	-9.9
c1ccc(CCNc2cnccn2)cc1	?	70.4	190.1*[may fluoresce violet]	65.2	?	-13.7
SMILES	AGP1-GFP MLPCN	LAP4 TOR yeast	MEP2-GFP yeast	RPL19A-GFP yeast	CIT2 TOR yeast	VLA-4 inh
O=C1C=C(N2CCCCCC2)C(=O)N1c1ccc(Cl)cc1	89.4	93.0	94.1	96.5	94.2	7.2
O=C(Nc1cccc(OC(=O)c2cccnc2)c1)c1cccnc1	21.2	102.7	193.9*[may fluoresce violet]	59.0	?	4.2
CCOC(=O)C(=Cc1ccc(F)cc1)C(=O)OCC	25.5	122.5	187.5*	65.0	107.0	-11.6
COc1ccc(/C=C(/NC(=O)c2ccccc2)C(=O)NCc2ccco2)cc1	?	62.2	?	46.1*[may fluoresce violet]	?	0.0
COCCCNC(=O)COc1ccc2oc3c(c2c1)CCCC3	96.2	116.5	95.4	98.1	88.2	9.7
Cc1c(NC(=O)CN2CCN(C(c3ccccc3)c3ccccc3)CC2)c(=O)n(-c2ccccc2)n1C	?	93.8	487.4*[may fluoresce violet]	27.1*[may fluoresce violet]	?	7.0
COc1ccc(/C=C(\C#N)C(=O)NCc2ccccc2)cc1	103.3	101.1	91.8	99.7	99.9	9.5
Cc1ccc(C(=O)N/C(=C/c2ccco2)C(=O)N2CCOCC2)cc1	129.7	173.5*	163.9	94.2	119.8	16.7
COc1ccccc1NC(=O)Cn1nnc(-c2ccccc2NC(=O)c2ccco2)n1	103.4	85.8	195.0*	96.5	100.1	13.4
CNS(=O)(=O)c1ccc(CCC(=O)N2CCOCC2)cc1	95.8	90.2	103.2	100.1	102.7	-12.2
NS(=O)(=O)c1ccc(NC(=O)Nc2ccc(S(N)(=O)=O)cc2)cc1	103.1	95.5	89.2	91.1	98.2	2.7
Cc1c(C(=O)N2CCN(C)CC2)oc2c1C(=O)CC(C)(C)C2	24.3	99.9	211.9*[may fluoresce violet]	63.3	?	-1.6
CCn1ncc(/C=N\NC(=O)c2ccc3c(c2)c(C)c(C)n3Cc2ccccc2)c1C	?	?	?	?	?	-11.8
CCOC(=O)C(NC(=O)c1ccc(F)cc1)(Nc1nnc(C)s1)C(F)(F)F (centres undefined)	103.8	94.1	103.0	100.1	110.5	1.4
O=C(NCC1CCCN(C(=O)Cc2ccccc2Cl)C1)c1ccc(F)cc1 (centres undefined)	84.8	81.5	103.7	101.2	99.8	-5.0
CC(NC(=O)CN1CCOCC1)c1ccc(F)cc1 (centres undefined)	104.7	97.6	103.5	101.0	108.2	6.4
